# In publication PMC12864922, “TDP-43 directly inhibits mRNA accumulation in neurites through modulation of mRNA stability”:
# In all, about 9,900 sequences were measured (“r (bound/input frequency ratio)”: median about 0.7, highest 2% from about 6.5 on). This excerpt belongs to a sample that is enriched for the highest values.
# B1: ENSMUSG00000028439.291|Fam219a|94:98 (ssRNA)
# RNA: GGGAGUUCUACAGUCCGACGAUCGCUUCGAUAUCCGCAUGCUAGUGUCUCUCCUUCAGGCGCCCCACAUGCCAGCAUUUCCACCCUCUGGAUUCUCCUCACAUGUCACUCUCCAGGUGCCGGGGCCUAGAGUGGGCCACACAGAAGGAGGAGUGGGGCUGUUGGCUUAGGAAGGGAAGCGCCUCUCUGUACACCACAACCAGGAGCUGCCCACUCCCCACACCUCCAGCCCAGCUUACCUCCCCCUAGUACAGAGAUCCUAAUUAGAUAAGAAAAUGCCAAGGGAGGCAAGCCAGAGAAAGCACUCUUGCGGUCGCACUAGUGUGGAAUUCUCGGGUGUCAAGG
# B2: ENSMUSG00000090935.679|Synj2bp (ssRNA)
# RNA: GGGAGUUCUACAGUCCGACGAUCGCUUCGAUAUCCGCAUGCUAUGAACCUUGAGAUUCACCACUGUCAGGAGCUCUCUCUCUCUGCUUAGAAUCAUCCAGACAGCGGGCUGGUCAGCCCACAUUAAAUAAGAACAUGUGGGACUAGAAUUCAGUCAACAAUGACAUGUUUCAUCAGGUGGUUAAAAUGUACAGAUUCUGUUGGAAAUGUUCCAUGGUAUUUCAAUAGCCAGAAUGAAGAACUGGGCUAAGUCCAGAGCUCUGCUCUCUGAGCAUCUGCCCCAGAUACAGAGGCAGAGUAUGAACUCUUGCGGUCGCACUAGUGUGGAAUUCUCGGGUGUCAAGG
# B3: ENSMUSG00000043670.52|Diras1|235:240 (ssRNA)
# RNA: GGGAGUUCUACAGUCCGACGAUCGCUUCGAUAUCCGCAUGCUACACCAGCCUACAGUAAGGUUGGGCUCCAUCCCUGCCUCUUCACACCUCCAUAGCUUCAUCCUUUGCAGACCUCUCCCUCUAUAUCUCUUUGCUCCCCCACCCCCAUUCUAUCUGCACCCCACAACCACACACUGGAGGUUUGAUCCCUGUGGAUCUGAAAACAGGGACCUGGCUAAGGAACUGCUCAUCCCAGUCAGGCCCAGAGAGGUUACCUUGCCUCUCCAUCUCUGUCCCACACACCCCAGCCAUGCCCACUGUCCCUCUUGCGGUCGCACUAGUGUGGAAUUCUCGGGUGUCAAGG
# B4: ENSMUSG00000029028.191|Lrrc47 (ssRNA)
# RNA: GGGAGUUCUACAGUCCGACGAUCGCUUCGAUAUCCGCAUGCUACCCAUCUCUGUGCAUCCUGACUGCGCACAUCCCAUCUCCGCAUGUGUACGCAUCUGUACCAGCACACAGCUGCCAUCCCUCGAGCCACAGUGCCUGGUCCUAAGGACCCAGCAGCUGCACAGAGGACUUGGUGGCCCCGUGCCUUGCCAUCUGGCUGAGAAGAGAACCAGACCCUCAGCCUUCCCCCUCGACACCUUCUCGUUGGUGACCUCUGACCUUAAAGGACCAUUUCUACCUUCUGUAAAAGAACACCUGUUUGGCUCUUGCGGUCGCACUAGUGUGGAAUUCUCGGGUGUCAAGG
# Target: TDP-43 (Homo sapiens, UniProt Q13148 1-414)
# Experiment: RNA Bind-n-Seq with designed 260-mer pool; 25 mM Tris-HCl, 150 mM KCl, 3 mM MgCl2, BSA (printed 500 mg/mL), 20 units/mL SUPERase IN; pH not stated; 500 nM RNA pool, 1 h, 4 C; TDP-43 5, 50, 500 nM; high values mean tight binding
# Settings: protein: recombinant; tags: SBP (GST cleaved off with PreScission; pGEX-GST-SBP)
# Summary of the method: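 An in vitro-transcribed pool of 260-nt 3′ UTR oligos (500 nM) was incubated for 1 h at 4 °C with recombinant SBP-tagged TDP-43 at 5, 50 or 500 nM held on streptavidin beads. The buffer contained 25 mM Tris-HCl, 150 mM KCl, 3 mM MgCl2, BSA and SUPERase IN. Biotin-eluted bound RNA was sequenced, and binding, R, is each oligo's normalized read abundance in the bound sample over that in input.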
# TDP-43, sequence (Q13148 whole entry): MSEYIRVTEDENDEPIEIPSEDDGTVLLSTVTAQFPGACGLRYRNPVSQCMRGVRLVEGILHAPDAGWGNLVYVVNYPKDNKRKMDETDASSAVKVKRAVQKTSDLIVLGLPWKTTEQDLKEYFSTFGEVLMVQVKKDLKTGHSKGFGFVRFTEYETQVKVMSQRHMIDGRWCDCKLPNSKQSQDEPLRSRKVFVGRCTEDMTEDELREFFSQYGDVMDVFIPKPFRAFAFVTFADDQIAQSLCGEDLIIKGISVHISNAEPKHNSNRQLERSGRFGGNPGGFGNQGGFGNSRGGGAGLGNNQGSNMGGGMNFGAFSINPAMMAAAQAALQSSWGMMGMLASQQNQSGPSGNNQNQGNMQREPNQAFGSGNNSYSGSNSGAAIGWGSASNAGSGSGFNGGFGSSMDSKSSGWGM
row,Binder,binding signal
1,B1,0.63 R (bound/input frequency ratio)
2,B2,0.733 R (bound/input frequency ratio)
3,B3,2.23 R (bound/input frequency ratio)
4,B4,0.696 R (bound/input frequency ratio)
